Whole data set: some 8,300 sequences, median “log2 fold change of degron read counts, EGFP-low vs EGFP+ sorted cells (limma voom), compound-induced degradation” near -1.1, cut for the highest 2% near 3.2. The sample as a whole holds a higher share of the highest values than the screen did.
T1: CRBN, Q96SW2
T1 chain: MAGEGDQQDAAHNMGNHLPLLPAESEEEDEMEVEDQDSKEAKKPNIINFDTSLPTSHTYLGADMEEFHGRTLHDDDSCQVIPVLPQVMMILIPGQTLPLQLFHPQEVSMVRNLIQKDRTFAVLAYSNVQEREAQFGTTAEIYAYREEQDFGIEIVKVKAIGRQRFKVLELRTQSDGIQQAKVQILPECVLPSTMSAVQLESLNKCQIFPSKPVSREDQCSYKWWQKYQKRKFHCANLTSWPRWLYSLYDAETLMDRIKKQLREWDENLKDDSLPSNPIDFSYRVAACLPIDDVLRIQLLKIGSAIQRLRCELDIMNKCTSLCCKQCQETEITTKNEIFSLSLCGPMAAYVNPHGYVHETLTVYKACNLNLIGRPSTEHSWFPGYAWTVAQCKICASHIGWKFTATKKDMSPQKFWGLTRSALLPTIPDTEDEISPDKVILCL


Biological target: T1, CRBN, Q96SW2
Assay: log2 fold change of degron read counts, EGFP-low vs EGFP+ sorted cells (limma voom), compound-induced degradation; higher = more compound-induced degradation of the degron-EGFP fusion; degrons are variants of IKZF1/3 zinc finger 2; compound dose not given here
Conditions: Jurkat, 18 h
[1] = compound: compound 19 (5-tert-butyl-thalidomide)
[2] = compound: compound 22 (5-morpholino-thalidomide)
[3] = compound: compound 33 (diphenyl IMiD analogue)
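Note: pooled lentiviral library of zinc finger degron-EGFP fusions in mCherry-positive Jurkat cells, FACS-sorted after compound exposure, with degron abundance counted by next-generation sequencing.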

Sequence | log2 fold change of degron read counts [1] | log2 fold change of degron read counts [2] | log2 fold change of degron read counts [3] | log2 fold change of degron read counts (compound: thalidomide)
FDCPICGRVFTQKGNLLRHIKL [46F_47D_49P_50I_52G_53R_54V_55F_67L_, Q9UKT9] | -0.729 | -0.635 | 1.53 | 1.97
FLCNVCGAAFTQKGNLLRHIKL [46F_47L_49N_50V_52G_53A_54A_55F_67L_, Q9UKT9] | -1.6 | -2.27 | -0.522 | -0.568
FNCEICGAAFTQKGNLLRHIKL [46F_47N_49E_50I_52G_53A_54A_55F_67L_, Q9UKT9] | 3.08 | 1.75 | 0.0717 | 0.718
FKCEICGAAFTQKGNLLRHIKL [46F_47K_49E_50I_52G_53A_54A_55F_67L_, Q9UKT9] | 2.15 | -0.809 | -1.83 | 0.606
FSCEICGAAFTQKGNLLRHIKL [46F_47S_49E_50I_52G_53A_54A_55F_67L_, Q9UKT9] | 3.56 | 2.95 | 2.24 | 2.15
FTCEICGAAFTQKGNLLRHIKL [46F_47T_49E_50I_52G_53A_54A_55F_67L_, Q9UKT9] | 3.16 | 3.21 | 2.33 | 3.02
FCCEICGAAFTQKGNLLRHIKL [46F_47C_49E_50I_52G_53A_54A_55F_67L_, Q9UKT9] | 3.72 | 3.1 | 2.29 | 2.46
FACNVCGAMFTQKGNLLRHIKL [46F_47A_49N_50V_52G_53A_54M_55F_67L_, Q9UKT9] | 0.511 | -0.724 | -0.968 | -1.44
FFCDQCGAAFTQKGNLLRHIKL [46F_47F_49D_50Q_52G_53A_54A_55F_67L_, Q9UKT9] | 0.0639 | -0.343 | -0.617 | -2.46
LCCEICGFVCTQKGNLLRHIKL [46L_47C_49E_50I_52G_53F_54V_55C_67L_, Q9UKT9] | 0.511 | 0.955 | 1.53 | 1.13
LACEICGFVCTQKGNLLRHIKL [46L_47A_49E_50I_52G_53F_54V_55C_67L_, Q9UKT9] | 2.04 | 1.25 | -0.215 | -0.0645
LYCEICGFVCTQKGNLLRHIKL [46L_47Y_49E_50I_52G_53F_54V_55C_67L_, Q9UKT9] | 3.3 | 3.29 | 2.43 | 0.954
LQCEICGFVCTQKGNLLRHIKL [46L_47Q_49E_50I_52G_53F_54V_55C_67L_, Q9UKT9] | -0.0768 | 1.31 | 1.38 | 3.4
LLCEICGFVCTQKGNLLRHIKL [46L_47L_49E_50I_52G_53F_54V_55C_67L_, Q9UKT9] | -0.934 | -1.38 | 0.0357 | 1.04
LWCEICGFVCTQKGNLLRHIKL [46L_47W_49E_50I_52G_53F_54V_55C_67L_, Q9UKT9] | 2.88 | 3.17 | 2.26 | 0.659
LFCEICGFVCTQKGNLLRHIKL [46L_47F_49E_50I_52G_53F_54V_55C_67L_, Q9UKT9] | 3.27 | 3.45 | 1.38 | 1.31
LSCEICGFVCTQKGNLLRHIKL [46L_47S_49E_50I_52G_53F_54V_55C_67L_, Q9UKT9] | 1.2 | 1.38 | 0.553 | 0.403
LKCEICGFVCTQKGNLLRHIKL [46L_47K_49E_50I_52G_53F_54V_55C_67L_, Q9UKT9] | -1.72 | -2.04 | -2.48 | -0.691
FCCDVCGACFTQKGNLLRHIKL [46F_47C_49D_50V_52G_53A_54C_55F_67L_, Q9UKT9] | 0.633 | 0.299 | 1.47 | -0.594

Sequence | log2 fold change of degron read counts [1] | log2 fold change of degron read counts [2] | log2 fold change of degron read counts [3] | log2 fold change of degron read counts (compound: thalidomide)
FWCNQCGAKFTQKGNLLRHIKL [46F_47W_49N_50Q_52G_53A_54K_55F_67L_, Q9UKT9] | 0.0883 | 0.432 | -1.2 | -1.53
FTCNQCGRLFTQKGNLLRHIKL [46F_47T_49N_50Q_52G_53R_54L_55F_67L_, Q9UKT9] | -2.58 | -2.81 | -3.15 | -2.31
FYCPICGRVFTQKGNLLRHIKL [46F_47Y_49P_50I_52G_53R_54V_55F_67L_, Q9UKT9] | -0.29 | -0.155 | 0.579 | -1.3
FWCNQCGRTFTQKGNLLRHIKL [46F_47W_49N_50Q_52G_53R_54T_55F_67L_, Q9UKT9] | -1.55 | -1.36 | -1.37 | -1.45
FVCDQCGAPFTQKGNLLRHIKL [46F_47V_49D_50Q_52G_53A_54P_55F_67L_, Q9UKT9] | -1.33 | 0.669 | -0.689 | -0.0169
FICPICGRVFTQKGNLLRHIKL [46F_47I_49P_50I_52G_53R_54V_55F_67L_, Q9UKT9] | -1.47 | -0.445 | 0.321 | 0.637
FGCPICGAWFTQKGNLLRHIKL [46F_47G_49P_50I_52G_53A_54W_55F_67L_, Q9UKT9] | 1.54 | -0.463 | 1.47 | -0.0772
FCCEICGRVFTQKGNLLRHIKL [46F_47C_49E_50I_52G_53R_54V_55F_67L_, Q9UKT9] | -1.06 | -1.44 | -0.0327 | -0.334
FVCEICGASFTQKGNLLRHIKL [46F_47V_49E_50I_52G_53A_54S_55F_67L_, Q9UKT9] | 1.36 | 2.28 | 1.92 | 3
FTCEICGASFTQKGNLLRHIKL [46F_47T_49E_50I_52G_53A_54S_55F_67L_, Q9UKT9] | 2.27 | 3.03 | 2.5 | 3
FWCEICGASFTQKGNLLRHIKL [46F_47W_49E_50I_52G_53A_54S_55F_67L_, Q9UKT9] | 3.83 | 3.81 | 2.56 | 1.42
FFCEICGASFTQKGNLLRHIKL [46F_47F_49E_50I_52G_53A_54S_55F_67L_, Q9UKT9] | 3.6 | 3.72 | 2.31 | 1.63
FNCEICGASFTQKGNLLRHIKL [46F_47N_49E_50I_52G_53A_54S_55F_67L_, Q9UKT9] | 3.43 | 1.63 | 0.778 | 0.457
FECEICGASFTQKGNLLRHIKL [46F_47E_49E_50I_52G_53A_54S_55F_67L_, Q9UKT9] | 2.12 | -0.516 | 1.74 | 2.43
FFCEICGHSFTQKGNLLRHIKL [46F_47F_49E_50I_52G_53H_54S_55F_67L_, Q9UKT9] | -2.6 | -2.19 | -2.73 | -2.65
FACEICGASFTQKGNLLRHIKL [46F_47A_49E_50I_52G_53A_54S_55F_67L_, Q9UKT9] | 3.67 | 2.8 | 0.948 | 1.06
FICEICGASFTQKGNLLRHIKL [46F_47I_49E_50I_52G_53A_54S_55F_67L_, Q9UKT9] | 0.541 | 2.73 | 2.39 | 2.95
FLCEICGASFTQKGNLLRHIKL [46F_47L_49E_50I_52G_53A_54S_55F_67L_, Q9UKT9] | 1.8 | -0.0236 | 1.14 | 1.42
FRCEICGASFTQKGNLLRHIKL [46F_47R_49E_50I_52G_53A_54S_55F_67L_, Q9UKT9] | 2.38 | 1.52 | 2.01 | 2.12
